PubChem BioAssay (EPA / NIEHS)
Activity calls are given as the source filed them. The calls were made as follows: active = hit-call score of the fitted dose curve at least 0.9, where 1 is the maximum; inactive = score below 0.9.

Assay: CCTE_Shafer_MEA_dev_network_spike_duration_std: CCTE's Neural Network Formation Assay for Standard Deviation of Network Spike Duration, Shafer Lab (AID 2284052);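 also: hits are decreases in network spike duration SD versus DMSO vehicle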
Procedure: CCTE_Shafer_MEA_dev assay is conducted using Axion Biosystems 48 well microelectrode array (MEA) plates and Maestro recording system. Each well of the MEA plate contains a grid of 16 microelectrodes embedded in the culture surface. Electrically active cells, such as neurons, can be cultured over the electrodes, and electrical activity in these cells can be recorded extracellularly. The spontaneous firing of neurons is captured from each electrode on a microsecond timescale providing both temporally and spatially precise data. […] The CCTE_Shafer_MEA_dev assay uses primary cultures of rat cortical neurons. Recordings are made on days post-plating 5, 7, 9 and 12. As these cultures mature over time, neural networks develop functional activity and form cohesive networks in which electrical activity can be highly coordinated. CCTE_Shafer_MEA_dev_network_spike_duration_std is 1 of 19 assay components of the CCTE_Shafer_MEA_dev assay. It measures the standard deviation of the duration of network spikes (temporally-clustered groups of action potential firing across multiple electrodes) during a recording in a microelectrode array (MEA) using Axion Biosystems Maestro 768 channel amplifier with the AxIS adaptive spike detector. To collapse across multiple recordings made on days post-plating 5, 7, 9 and 12, the trapezoidal area-under-the-curve of the component is calculated.Data from the assay component CCTE_Shafer_MEA_dev_network_spike_duration_std was analyzed into 1 assay endpoint. This assay endpoint, CCTE_Shafer_MEA_dev_network_spike_duration_std, was analyzed in the negative analysis fitting direction relative to DMSO as the negative control and baseline of activity. Using a type of functional reporter, gain or loss-of-signal activity can be used to understand electrical activity.
On the day prior to culture, each well was coated thoroughly with 150 uL of 0.05% polyethyleneimine (PEI, Sigma Cat P3143) in 50 mM HEPES (Sigma Cat H7523) at a pH of 8. The plate was incubated at 37C for one hour. PEI was rinsed out with 500 uL of sterile water three times. Plates were stored at 4C until the day of culture. This culture was plated at a seeding density of 1.5 x 10^5 cells/well on a 48-well MEA plate, prepared as described above. Cells were administered via a 25 uL media/laminin ([…]; Sigma Cat L2020-1MG) drop directly onto the microelectrode array, as adding the cells with the laminin results in better attachment than pre-coating with laminin. After 2 hours, an additional 475 uL of cortical media was added and the cells returned to the incubator. Exposure starts at day 0 of plating and is continued over twelve days of network development until the experiment is terminated. Cells are fed with fresh medium on DIV 5 and 9, following the recordings on those days. The entire volume of media in the well is exchanged and any vehicle or compound treatment is renewed. Complete details are found in OP-NHEERL/ISTD/SBB/TJS/2015-03-r0 (available on request, email shafer.tim@epa.gov). Measurement of the electrical activity is non-invasive, and recordings can be made from the same plate over multiple different days of the culture. In cortical neurons, this allows for the measurement of extracellular action potentials over the period during which networks form in the MEA plate.

Question: For `[O]=[V]([OH])([OH])[OH]`, which outcome is on record?
Answer: Its outcome is “inactive”.

Question: For `CC(CNC(=S)[S-])NC(=S)[S-].[Zn+2]` (stereo not drawn), which AC50 is on record?
Answer: Its AC50 is 3.38 µM (active).

Question: For `Cc1[nH]n(C)c(=O)c1C(=O)c1ccc(C(F)(F)F)cc1S(C)(=O)=O`, which outcome is on record?
Answer: Its outcome is “inactive”.

Question: Which outcome does the source give for `CN(C)CCCn1cc(C2=C(c3c[nH]c4ccccc34)C(=O)NC2=O)c2ccccc21` here?
Answer: The outcome was “inactive”.

Question: For `c1ccc2c(c1)ccc1c3ccccc3ccc21`, which outcome is on record?
Answer: The outcome was “inactive”.

Question: Which outcome does the source give for `F` here?
Answer: Its outcome is “inactive”.

Question: With `CC(C)O` as the molecule, how does the outcome read?
Answer: The outcome was “inactive”.

Question: For `Brc1cc(Br)c(Oc2cc(Br)c(Br)cc2Br)cc1Br`, which outcome is on record?
Answer: Its outcome is “inactive”.

Question: For `C[C@@H]1CCO[C@H]2Cn3cc(C(=O)NCc4ccc(F)cc4F)c(=O)c(O)c3C(=O)N12`, which outcome is on record?
Answer: The outcome was “inactive”.

Question: With `CCCCCC=C(C)C(CC)CCO` (stereo not drawn) as the molecule, how does the outcome read?
Answer: Its outcome is “inactive”.

Question: Which AC50 does the source give for `BrC1CC(Br)CC(Br)CC(Br)CC(Br)CC(Br)C1` (stereo not drawn) here?
Answer: Its AC50 is 5.04 µM (active).

Question: Which outcome does the source give for `CC(=O)N[C@@H](CC(=O)O)C(=O)O` here?
Answer: The outcome was “inactive”.

Question: For `CCc1ccccc1`, which outcome is on record?
Answer: The outcome was “inactive”.

Question: For `C[C@@H]1CC[C@@H](C(C)(C)O)[C@H](O)C1`, which outcome is on record?
Answer: Its outcome is “inactive”.

Question: Which outcome does the source give for `c1cc2c3c(c1)ccc1cccc(c13)C2` here?
Answer: Its outcome is “inactive”.

Question: Which outcome does the source give for `O=C1CC2(CCCC2)CC(=O)N1CCCCN1CCN(c2ncccn2)CC1` here?
Answer: The outcome was “inactive”.

Question: For `CC(C)c1nn(C(=O)NC(C)(C)C)c(=O)n1N`, which outcome is on record?
Answer: Its outcome is “inactive”.

Question: Which outcome does the source give for `CCCCCC(C)(CC)C(=O)NC` (stereo not drawn) here?
Answer: The outcome was “inactive”.
